Assay results from PubChem BioAssay.
Results with a measured potency or affinity are listed apart. Activity calls are given as the source filed them. No cut-off is given here; in the data, nearly all actives have IC50 up to about 0.98 µM.

Biological target: Calcium-dependent protein kinase 1 (Plasmodium falciparum (isolate 3D7)) (UniProt P62344)
Experiment: PfCDPK1 kinase inhibitors, biochemical, TCAMS library (AID 1159585);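 note: inhibitors leave more ATP so luminescence rises with inhibition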
Conditions: recombinant PfCDPK1, Kinase-Glo ATP depletion luminescence

Chain of Calcium-dependent protein kinase 1 (Plasmodium falciparum (isolate 3D7)) (P62344 whole entry, looked up): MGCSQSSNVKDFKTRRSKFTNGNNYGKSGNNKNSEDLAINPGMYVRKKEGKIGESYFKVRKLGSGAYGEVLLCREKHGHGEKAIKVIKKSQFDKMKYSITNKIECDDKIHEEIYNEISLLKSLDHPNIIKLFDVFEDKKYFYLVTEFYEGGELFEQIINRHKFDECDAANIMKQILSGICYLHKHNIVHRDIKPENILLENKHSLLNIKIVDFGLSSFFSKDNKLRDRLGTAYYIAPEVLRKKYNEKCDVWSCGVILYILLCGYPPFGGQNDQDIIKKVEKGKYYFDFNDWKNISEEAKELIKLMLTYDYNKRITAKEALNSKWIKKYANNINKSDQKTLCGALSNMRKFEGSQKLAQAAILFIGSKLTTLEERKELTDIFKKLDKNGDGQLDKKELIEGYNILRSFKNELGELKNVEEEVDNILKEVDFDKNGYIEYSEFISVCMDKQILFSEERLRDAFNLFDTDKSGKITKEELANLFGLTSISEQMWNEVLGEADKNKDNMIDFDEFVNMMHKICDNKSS

outcome, inactive:
CC(C)(C)c1ccc(NC(=O)c2ccc(CN3CCCN(Cc4cccc(Cl)c4)CC3)cc2)cc1, CC1(C)[C@H]2CC[C@@H](CNc3nc(NCCc4cnc[nH]4)nc(Nc4ccc5c(c4)OCO5)n3)[C@@H]1C2, Cc1cc(C2CCN(CCCCNC(=O)c3ccc(NC(=O)c4ccc(Cl)cc4)cc3)CC2)c(C)cc1OCc1ccccn1, Oc1ccc(CCCNc2nc(NCc3ccccc3-c3ccccc3)nc(NC3CCNCC3)n2)cc1, CCC(=Cc1cccc([N+](=O)[O-])c1)C(=O)NCC1CCN(c2nc(N)c3cc(OC)c(OC)cc3n2)CC1, NCCCCc1c(-c2ccc(Cl)c(Cl)c2)[nH]c2ccc(Cl)cc12, CCCCN(C(=O)c1ccccc1C)c1nnc(-c2ccccc2C)s1, Cc1cccc2[nH]c(-c3ccc(-c4cccc(NC(=O)COc5ccccc5C(N)=O)c4)s3)nc12, COc1ccc2nccc([C@@H](O)CN3CCC(NC(=O)c4nc(Cl)c(Cl)c(N)c4Cl)CC3)c2c1, Cc1cc(N2CCCC2)nc(Nc2ccc(NC(=O)c3ccc(Br)o3)cc2)n1, Cn1c(=N)cc(-c2ccc(Br)cc2)c2c(=O)[nH]c(N)nc21, CCC(C)(C)NC(=O)C(c1cccc(OC)c1)N(C(=O)CNC(=O)c1cccs1)c1ccc2c(c1)OCCO2 (stereo not given), Oc1ccccc1CCNCC1CCc2ccccc2C1 (stereo not given), COc1ccc2nccc([C@@H](O)CN3CCC(NCc4ccc(OC)c(NC=O)c4)CC3)c2c1, CCCN(Cc1ccc(OCC)cc1)Cc1cc(=O)c2cc(Cl)ccc2[nH]1, COc1cc(NCCCCCNc2cc(Cl)nc3ccccc23)nc2ccccc12, FC(F)(F)c1ccc2nc(-c3cccc(-c4cccc(CN5CCN(c6ccncc6)CC5)c4)c3)[nH]c2c1, CN1CCN(CCCN(Cc2csc(-c3ccc(CNCc4ccccc4)cc3)n2)S(=O)(=O)c2ccccc2)CC1, O=S1(=O)NC2(CCN(CCc3ccc(Cl)cc3)CC2)Nc2cc(F)cc(F)c21, O=C(NCCCN1CCCC1=O)c1cnc(N2CCC(Oc3ccccc3)CC2)c(Cl)c1, COc1ccc(C(=O)Nc2cc(Br)c3c(c2)CNCC3)cc1Br, NC(Cc1ccc(Cl)cc1)=NCCN1CCCCCC1, CC1CCCC(NC(=O)CCOc2ccccc2)C1 (stereo not given), Cc1noc(-c2ccc(NC[C@@H](C)NC[C@H](O)c3cccc(Cl)c3)cc2)n1, COc1ccc(NC(=O)Nc2cccc(-c3ccncc3)c2)cc1N1CCN(C)CC1, Cc1cc(N2CCCN(CC3CCCCC3)CC2)nc(Nc2ccc(Br)cc2)n1, CCCNCc1ccc(-c2ccc(CN(CCOC)C(=O)c3cscn3)cc2)nc1, CC(=O)Nc1ccc(Cl)c(Cl)c1, O=C(Nc1ccc(CN2CCCCC2)cc1)c1ccc(COc2ccc([N+](=O)[O-])cc2)o1, CCOc1ccc(/C=C/C(=O)Nc2cccc3c2CCN(C)C3)cc1, Cc1cc(NN=Cc2ccc(F)cc2)c2cccc(C)c2n1, COc1ccc(CNC(=O)c2cnc3c(O)cccc3c2Nc2cccc(NC(=O)c3ccc(F)cc3)c2)cc1, CCCCOc1cc2[nH]cc(C(=O)OCC)c(=O)c2cc1OCCCC, OC(Cn1ccnc1)(c1ccc(Cl)cc1Cl)C1CCCCC1 (stereo not given), O=C(c1cccs1)N1CCN(c2ccc([N+](=O)[O-])c(NC3CC3)c2)CC1, CC(=O)Nc1cccc(C(=O)Nc2cccc(-c3ccc(-c4nc5ccc(F)cc5[nH]4)s3)c2)c1, C=C1C[C@@H](n2cnc3c(NC(=O)c4ccccc4)ncnc32)[C@@H](F)[C@@H]1OC(c1ccccc1)(c1ccccc1)c1ccccc1, CS(=O)(=O)Nc1ccc2[nH]cc(C3CCN(CC4CCC(NC(=O)/C=C/c5ccc(Cl)c(Cl)c5)CC4)CC3)c2n1 (stereo not given), CN1CCN(c2ccnc3ccc(NC(=O)Nc4ccc(-c5ccccc5)cc4)cc23)CC1, CCC[C@@H]([C@@H](CC(C)C)C(=O)N[C@@H](CCCCNC(=O)c1ccccn1)C(=O)Nc1nccs1)N(O)C=O
